# Screen size: about 360,000 compounds; about 1,800 (0.5%) were called active.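 The calls were made as follows: active = interference check ratio from 0.5 to 1.5 plus GFP to RFP signal ratio inhibition reaching or exceeding a fixed threshold (cut at about 30% in these data, passing the limit was not always enough); inactive = the rest.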 Shown is part of a subset that was picked to be rich in actives.
# Assay: gst-4 reporter inhibition in live C. elegans – whole organism, uHTS, GFP/RFP fluorescence ratio, strain VP596, SKN-1 inhibitor project, primary screen (AID 624304)
# Conditions: C. elegans VP596 Pgst-4::GFP/RFP ratio, acrylamide-induced, 24 h; at 21.8 µM; active compounds read high
row,SMILES,inhibition
1,COC(=O)CCCC1=CC2=C(c3ccccc3)C(=O)C(C)(OC(=O)C3CCCC3)C(=O)C2=CN1c1ccc(OC)cc1 (stereo not given),-4% (inactive)
2,CCn1c(SCC(=O)Nc2nc(C)cs2)nnc1C(C)NC(=O)c1ccccc1 (stereo not given),-5.72% (inactive)
3,Cc1cccc2cc(C#N)c(N3CCCC3)nc12,32.6% (active)
4,CCCCOc1ccc(N(CC(=O)NC(C)C)C(=O)CCC(=O)Nc2ccccn2)cc1,-1.05% (inactive)
5,O=C(CCn1c(=S)[nH]c2ccccc2c1=O)NCCCN1CCCC1=O,36.5% (active)
6,Cc1ccc(NC(=O)Cc2nc(COC(=O)C(C)NS(=O)(=O)c3ccc(C)cc3)cs2)cc1 (stereo not given),-10% (inactive)
7,C[C@H]1CN([C@@H](C)CO)C(=O)CCCn2cc(nn2)CO[C@@H]1CN(C)C(=O)Nc1ccccc1,1.2% (inactive)
8,COCCn1c(=NC(=O)c2ccccc2[N+](=O)[O-])sc2cc(S(C)(=O)=O)ccc21,0.193% (inactive)
9,CC(=O)N(CN1C(=O)C2C3C=CC(C3)C2C1=O)c1cccc(Cl)c1 (stereo not given),16.7% (inactive)
10,Cc1ccc(C(NC(=O)C2CCN(CCOc3ccc(Cl)cc3Cl)CC2)c2ccccn2)cc1 (stereo not given),-6.91% (inactive)
11,Cc1ccc(-c2nc(-c3ccncc3)no2)c(C)c1,37% (active)
12,CCN1C(=O)[C@@H]2[C@@H]3CN(S(=O)(=O)c4ccccc4C)[C@@H](c4ccc(Cl)cc4)[C@@H]3C(=O)C[C@@H]2C1=O,2.39% (inactive)
13,Cc1ccc(-c2nc(CS(=O)CC(=O)NC3CCCC3)c(C)o2)cc1 (stereo not given),5.39% (inactive)
14,O=C(O)/C(=C/c1cccnc1)NC(=O)c1ccccc1,0.0898% (inactive)
15,CCOc1cc2[nH]c(=S)n(CCN3CCCCC3C)c(=O)c2cc1OCC (stereo not given),-6.45% (inactive)
16,CCCC1OC23CCCCC2C(C#N)(C#N)C1(C#N)C(=N)O3 (stereo not given),39.2% (active)
17,CCn1cnc2scc(-c3ccc(C)c(C)c3)c2c1=O,9.07% (inactive)
18,O=C(C1CCCO1)N1CCN(C(=S)NC2CC2)CC1 (stereo not given),-7.31% (inactive)
19,O=C(CSc1nnnn1-c1ccccc1)NCc1ccco1,-15% (inactive)
20,CC(C)C1CCN(C(=O)C2CCC(=O)N(C3CCCCCC3)C2)CC1 (stereo not given),-2.6% (inactive)
21,COc1ccc(CC(NC(C)=O)C(=O)N2CCN(C(=O)Nc3cccc(Cl)c3)CC2)cc1OC (stereo not given),40.7% (active)
22,CCN(CC)c1ccc2oc(=O)c(C)nc2c1,40.8% (active)
23,CCN1CCN(c2sc(S(C)(=O)=O)nc2S(=O)(=O)c2ccc(Cl)cc2)CC1,-10.1% (inactive)
24,Cn1c(-c2ccco2)nc2cc3ccccc3cc21,41.7% (active)

row,SMILES,inhibition
1,Cc1nn(-c2ncc(C(F)(F)F)cc2Cl)c(=O)n1-c1ccccc1,35.6% (active)
2,CCOC(=O)C1CCCN(C(=O)COc2ccc(N(C)S(=O)(=O)c3ccc(C)cc3)cc2)C1 (stereo not given),-2.11% (inactive)
3,CCOC(=O)C1=C(C)NC2=C(C(=O)CC(C)(C)C2)C1c1ccsc1 (stereo not given),1.51% (inactive)
4,N#CC1=C(N)Oc2c(sc3ccccc23)C1c1ccco1 (stereo not given),35% (active)
5,COc1ccc(C(=O)NC(C)Cn2nc(C)cc2C)cc1OC1CCN(C(C)=O)CC1 (stereo not given),8.35% (inactive)
6,O=[N+]([O-])c1ccc2oc(-c3cccc(O)c3)nc2c1,17% (inactive)
7,C=CCC1(C#N)C(=S)NC(C)=C(C(=O)OCC)C1c1ccccc1 (stereo not given),20.2% (inactive)
8,COC(=O)[C@]1(Cc2ccccc2)N[C@H](CN(C)S(=O)(=O)c2ccc(OC(F)(F)F)cc2)[C@@H]2C(=O)N(C)C(=O)[C@@H]21,3.7% (inactive)
9,O=C(NCCCn1ccnc1)c1cc(-c2ccccc2)on1,8.95% (inactive)
10,COc1ccc(-c2cc(C(=O)n3cnc4ccccc43)c3ccccc3n2)cc1,38.1% (active)
11,COCCNC(=O)c1ccc(N2CCC3(CC2)OCCO3)c([N+](=O)[O-])c1,-6.38% (inactive)
12,COCCn1c(SCc2nc3cc(OC)c(OC)cc3c(=O)[nH]2)nnc1-c1ccncc1,13.8% (inactive)
13,Cc1onc(-c2ccccc2Cl)c1C(=O)NCCn1ccc2ccccc21,39.7% (active)
14,CC(=O)N1CCN(c2ccccc2NC(=S)NC(=O)c2cc3ccccc3o2)CC1,6.86% (inactive)
15,Clc1ccc(COn2c(-c3ccc(Cl)cc3Cl)nc3ncccc32)cc1,28.6% (inactive)
16,CCC(Oc1ccccc1)C(=O)OCC(=O)Nc1c(C)nn(-c2ccccc2)c1C (stereo not given),15.9% (inactive)
17,CC(=O)Nc1cnc(-c2ccc(O)cc2C)cn1,-1.38% (inactive)
18,Cc1cccc(-c2nc3c(c(SCC(=O)N4CCOCC4)n2)CCCC3)c1,37.9% (active)
19,CCOc1cc2[nH]c(=O)n(CCC(=O)NCc3ccc(OC)cc3)c(=O)c2cc1OCC,-1.79% (inactive)
20,COCCNC(=O)CN(C(=O)CCC(=O)Nc1cc(C)on1)c1ccc(C)cc1C,-14.7% (inactive)
21,CC(=O)c1ccccc1OCc1ccc(C(=O)c2ccccc2)cc1,12.8% (inactive)
22,CCn1c(=O)n(CC)c2cc(N3CCCC3)c(NC(=O)c3ccccc3Br)cc21,-26.6% (inactive)
23,Cn1c(SCC(=O)OC2CCCCC2)nnc1-c1ccc(S(=O)(=O)N2CCCC2)cc1,-4.66% (inactive)
24,Cc1cc(C(C)(C)C)oc1C(=O)N(CC(=O)NC1CCCC1)Cc1ccc(Cl)cc1,6.57% (inactive)

row,SMILES,inhibition
1,OCc1nc(CO)n(Cc2ccccc2)n1,-5.44% (inactive)
2,C#Cc1ccc(NC(=O)C2(C)CCN2C(=O)Cc2ccc(-c3ccccc3)cc2)cc1 (stereo not given),8.15% (inactive)
3,COCCn1cnc2c1c(=O)n(Cc1ccc(Br)cc1)c(=O)n2Cc1ccccc1,21.1% (inactive)
4,CSc1nnc(CNC(=O)c2ccccc2)n1-c1ccc(F)cc1,-6.87% (inactive)
5,O=C(Nc1ccc(Cl)c(Cl)c1)N1CC=C(c2ccccc2)CC1,13.1% (inactive)
6,O=C(O)CCCN1C(=O)c2ccccc2Sc2ncccc21,45.5% (active)
7,Cc1cccc(C(=O)Nc2ccc(C(=O)/C=C/c3cccs3)cc2)c1,46.6% (active)
8,COc1cc(OC)c(C(=O)NNC(=O)c2ccccc2-n2cccc2)cc1OC,-9.97% (inactive)
9,CC(C)Nc1ccc(-n2nc3ccccc3[n+]2[O-])cc1,8.98% (inactive)
10,O=C(COC(=O)/C=C/c1cccs1)NC1CCCCC1,4.24% (inactive)
11,CCN(CC)C(=O)CSc1nc2ccccc2o1,0.512% (inactive)
12,CNC(=O)/C(C#N)=C/c1c(F)cccc1Cl,14.6% (inactive)
13,COC(=O)CNC(c1ccccc1Cl)c1cc(Br)ccc1NC(=O)CCN1CCOCC1 (stereo not given),35.2% (active)
14,Cc1cccc(NS(=O)(=O)c2ccc(C(=O)NCC(C)(C)N3CCOCC3)cc2)c1C,-5.62% (inactive)
15,CC1Cc2ccccc2N1S(=O)(=O)c1cccc(C(=O)OCC(=O)N2CCOCC2)c1 (stereo not given),17.4% (inactive)
16,Cn1c(=NC(=O)C2CC2)sc2cc(F)cc(F)c21,38% (active)
17,COc1ccc(NC(=O)C(CC(C)C)NC(=O)C2CCC(C)CC2)cc1 (stereo not given),-11.6% (inactive)
18,O=C(NC(=S)Nc1ccc(S(=O)(=O)Nc2ncccn2)cc1)c1cccc(Br)c1,-6.45% (inactive)
19,O=C(CN1C2CCC1CC(NC(=O)C1CC1)C2)NCc1ccccc1 (stereo not given),35.8% (active)
20,O=S1(=O)CSCS(=O)(=O)C1,10.6% (inactive)
21,COCCN(C(=O)COC(=O)Cc1cccc(OC)c1)c1c(N)n(Cc2ccccc2)c(=O)[nH]c1=O,5.12% (inactive)
22,COc1cccc(CNC(=O)C2CCCN(c3ncnc4c3nc3n4CCCCC3)C2)c1 (stereo not given),15.4% (inactive)
23,CCN(CC)S(=O)(=O)c1ccc(N(C)CCc2ccc(OC)c(OC)c2)nc1,43% (active)
24,O=C(NC1CCCCCCC1)c1cccs1,22.3% (inactive)

row,SMILES,inhibition
1,Cc1ccnc(SCCn2c(Br)nc3c2c(=O)[nH]c(=O)n3C)n1,-9.02% (inactive)
2,Cc1nn(CC2CC2)c(=O)n1N(C)c1ncc(C(F)(F)F)cc1Cl,3.57% (inactive)
3,Cn1nnc2cc(C(=O)NCCC3=CCCCC3)ccc21,35.4% (active)
4,C[C@H](OC(=O)n1ccnc1)[C@@H]1O[C@@]2(C)CCC[C@@H]1O2,13.4% (inactive)
5,CCc1c(SCCC(=O)O)nc2ccccc2c1C,-7.29% (inactive)
6,C=C(C)c1cccc(C(C)(C)NC(=O)NC2CCCC2)c1,-1.51% (inactive)
7,O=C(c1ccc(Cl)cc1)n1cnc2ccccc21,11.4% (inactive)
8,CCCCNC(=O)CSc1nc2ccc(NC(=O)CSc3nnc(COc4ccccc4C)n3C)cc2s1,39.2% (active)
9,C[C@H]1NS(=O)(=O)c2cc(Cl)ccc2O[C@@H]1c1ccccc1,12.8% (inactive)
10,CCOc1ccc(NC(=O)N(CCC(C)C)C(C)c2ccco2)cc1 (stereo not given),-11.7% (inactive)
11,COc1cccc(NC(=O)C(C)Oc2ccccc2)c1 (stereo not given),51.2% (active)
12,O=C(NCc1ccccc1)C1CCN(C(=O)Cc2ccccc2)CC1,9.03% (inactive)
13,CC(CCc1ccccc1)NC(=O)COC(=O)c1ccc(F)cc1 (stereo not given),3.96% (inactive)
14,COc1ccc(C(=O)N/N=C(\C)CC(=O)Nc2ccc(Cl)cn2)cc1,3.73% (inactive)
15,Cc1cc(C)cc(NC(=O)C2CCCN(S(=O)(=O)c3ccc4[nH]c(=O)ccc4c3)C2)c1 (stereo not given),11.9% (inactive)
16,COC(=O)c1ccc2nc(-c3cccc(Br)c3)c(Cc3ccccc3C(F)(F)F)n2c1,-9.35% (inactive)
17,CC1CN(C(=O)CCC(=O)NCCCN2CCC(Cc3ccccc3)CC2)c2cc(Cl)ccc2O1 (stereo not given),14.9% (inactive)
18,NC(=O)C1CCN(C(=O)c2ccc(C(F)(F)F)cc2)CC1,1.88% (inactive)
19,FC(F)(F)c1ccc(-c2cccc3c2C2CC3CCN2Cc2ccccc2)cc1 (stereo not given),7.81% (inactive)
20,CCOc1ccc(OCC)c(NC(=O)CN(C)S(=O)(=O)c2cccc3nsnc23)c1,27.2% (inactive)
21,Cc1ccoc1C(=O)Nc1cccc(Oc2ccccc2)c1,-23.9% (inactive)
22,CC(=O)Nc1ccc(NC(=O)CCN2C(=O)C3CC=CCC3C2=O)cc1 (stereo not given),-12.5% (inactive)
23,Cc1ccc(NC(=O)NC(=O)CSc2nnc(-c3ccc(OC(F)F)cc3)n2N)c(C)c1,1.8% (inactive)
